# From PubChem BioAssay (NCI)
# This is part of a sample that, as a whole, favours compounds with a hit. Of some 83,000 tested, about 20% had one in any assay.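 Activity criterion: percent growth below 10, measured after cells in 96-well plates were exposed to a single compound concentration for 48 hours.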 A number with no mark means an inactive call. Activity calls are given as the source filed them.
# Columns and labels:
# Assay in all cases: NCI-60 one-dose screen, 48 h (100 = growth as untreated, 0 = no growth, -100 = all killed)
# Settings in all cases: 10 µM
# RPMI-8226 leukemia = test system: RPMI-8226 leukemia
# OVCAR-8 ovarian = test system: OVCAR-8 ovarian
# OVCAR-5 ovarian = test system: OVCAR-5 ovarian
# OVCAR-4 ovarian = test system: OVCAR-4 ovarian
# SK-OV-3 ovarian = test system: SK-OV-3 ovarian
# IGROV1 ovarian = test system: IGROV1 ovarian
# OVCAR-3 ovarian = test system: OVCAR-3 ovarian
# HS 578T breast = test system: HS 578T breast
# NCI/ADR-RES ovarian = test system: NCI/ADR-RES ovarian
SMILES,growth (RPMI-8226 leukemia),growth (OVCAR-8 ovarian),growth (OVCAR-5 ovarian),growth (OVCAR-4 ovarian),growth (SK-OV-3 ovarian),growth (IGROV1 ovarian),growth (OVCAR-3 ovarian),growth (HS 578T breast),growth (NCI/ADR-RES ovarian)
CC(C)(C)Nc1nc2cc(Cl)c(Cl)cc2nc1S(C)(=O)=O,42.3%,41.3%,79.3%,-6.34% (active),72.8%,45.2%,-80.3% (active),56.8%,7.99% (active)
Cc1ccc(NCC(=O)Nn2c(COc3ccccc3)nc3ccccc3c2=O)cc1,85.9%,60.1%,92.3%,25.4%,52.8%,82.4%,75.4%,66.1%,72.6%
Cc1cc(C)nc(SCC(=O)Nc2ccc(S(N)(=O)=O)cc2)n1,99.5%,105%,107%,112%,106%,109%,113%,114%,106%
O=C1CCC(N2Cc3c(C#CCCCNC(=O)c4ccc(NC(=O)[C@@H]5NC6(CCCCC6)[C@@]6(C(=O)Nc7cc(Cl)ccc76)[C@H]5c5cccc(Cl)c5F)cc4)cccc3C2=O)C(=O)N1 (some centres not stated),43.7%,69%,76.6%,56.5%,74.2%,11.7%,72.3%,46.2%,85.7%
COC(=O)C(Cc1ccc(O)c(O)c1)NC(=O)C(CSC/C=C(\C)CCCC(C)CCCC(C)CCCC(C)C)NC(C)=O (configuration not stated),-5.06% (active),10.8%,28%,19.7%,41.7%,17.4%,34.8%,25.5%,73.8%
COc1ccc(-c2nc(S(=O)(=O)c3ccccc3)c(S(C)(=O)=O)o2)cc1,-39.9% (active),-28.3% (active),-77.2% (active),-87% (active),97.9%,77.2%,-81.8% (active),75.2%,0.892% (active)
CC(=O)Nc1ccc(-n2cnc3cc(-c4ccc(O)cc4)ccc32)cc1C,42.7%,58%,72.7%,70.2%,78.8%,80.2%,80.3%,64.6%,29.4%
CN1CCN(c2ccc(Nc3nc(NCCCNC(=O)c4ccccc4)c4sccc4n3)cc2)CC1,14.8%,55.9%,88.4%,77.9%,113%,94.9%,78.5%,78.8%,82.3%
CN1CCN(c2ccc(Nc3nc(NCCCNC(=O)c4ccc(F)cc4)c4sccc4n3)cc2)CC1,-22.5% (active),47.5%,78.2%,80.1%,102%,77.8%,61.6%,84.1%,76.2%
O=C(c1ccc([N+](=O)[O-])c([N+](=O)[O-])c1O)n1[nH]c(=O)c2ccccc2c1=O,26.6%,55.5%,110%,78.3%,102%,94.6%,25.8%,77.4%,35.5%
O=C1Nc2ccc(Cl)cc2/C1=C/c1ccc(OCc2ccc(Br)cc2F)cc1,44.7%,5.33% (active),70.6%,-20.5% (active),25.1%,39.2%,0.51% (active),-0.705% (active),13.1%
CC(=O)Nc1ccc(-n2cnc3cc(-c4ccc(O)cc4)ccc32)cc1F,14.3%,15.9%,42.7%,61%,13%,35.9%,6.74% (active),18.7%,4.16% (active)
CCCCCc1ccc(S(=O)(=O)Nc2cc(-c3csc(N(C)C(C)=O)n3)ccc2N2CCN(C)CC2)cc1,-9.26% (active),36%,68%,11.6%,21.4%,48%,60.2%,28.7%,32.7%
COc1cccc2nc(Nc3ccc(F)c(NC(=O)c4ccc(CN5CCN(C)CC5)c(C(F)(F)F)c4)c3)ccc12,-43.9% (active),30.9%,72.5%,32.6%,53.8%,29.3%,-33.3% (active),6.57% (active),-3.12% (active)
O=C(Nc1cccc(-c2cn(-c3ccc4oc(=O)ccc4c3)nn2)c1)Nc1cc(C(F)(F)F)cc(C(F)(F)F)c1,6.66% (active),34.6%,66.4%,7.53% (active),36.5%,29.9%,16.2%,27.7%,50.4%
COc1ccc(-c2ccc(/C=N/NC(=O)c3[nH]c4ccc(Br)cc4c3-c3ccccc3)o2)cc1,18.9%,37.1%,68.5%,44.2%,49.2%,64.6%,21.1%,28.5%,-22.8% (active)
COc1ccc(-c2nc(S(=O)(=O)c3ccc(C)cc3)c(S(=O)(=O)CC(=O)N(C)Cc3ccccc3)o2)cc1,-35.3% (active),29.2%,63.1%,68.5%,98.4%,66.3%,1.33% (active),67.2%,28.8%
CONC[C@]1(C)C=C2C(=O)[C@](C)(O)C3(CC3)C(C)=C2[C@H]1O,54.3%,-6.95% (active),-44.2% (active),-17.4% (active),-14.4% (active),-15.4% (active),-20.4% (active),-12.4% (active),-58.3% (active)
O=c1nc(-c2ccccc2)cc(-c2cc3ccccc3nc2Cl)[nH]1,-29.4% (active),-68.1% (active),40.9%,80.6%,84.8%,56.8%,8.83% (active),69.6%,-70.1% (active)
CCOC(=O)C1=C(N)N(c2ccc(Cl)cc2)C2=C(C(=O)CC(C)(C)C2)C1c1ccc(N2CCOCC2)cc1 (configuration not stated),99.9%,100%,106%,105%,109%,98%,102%,109%,97.4%
CC(=O)NNc1ccc2nnc(-c3ccc(Br)cc3)n2n1,91.7%,105%,102%,99.4%,81.2%,105%,104%,102%,101%
C/C(=C\CC/C=C(\C)CC/C=C(\C)CC[C@@H](O)C(C)(C)O)CC/C=C(\C)CC[C@@H](O)C(C)(C)O,-11.4% (active),47.6%,56.1%,42%,64.4%,76.8%,42.6%,39%,30.2%
COC[C@@H](CC(C)C)N=C1N/C(=C\c2ccc3ncsc3c2)C(=O)N1C,3.65% (active),17.6%,-6.76% (active),29.3%,0.794% (active),9.21% (active),3.27% (active),15.4%,0.43% (active)
Nc1nc(-c2ccccc2)cc(-c2cc3ccccc3nc2Cl)n1,19.2%,83.9%,97.8%,96%,99.2%,97.9%,67.7%,82.8%,80.7%
COc1ccc2[nH]c(O)c(N=NC(=O)COc3ccc(NC(=O)Nc4ccc(Cl)cc4)cc3)c2c1,32.1%,-28.6% (active),48%,-21.6% (active),49.6%,68.8%,-30.6% (active),22.8%,102%
Cc1ccc(C(=O)Nc2ccc(-n3c(C)nc4c(cnn4-c4ccccc4)c3=O)cc2)cc1,58.4%,76.8%,86%,49.8%,97.4%,71.6%,97%,84.8%,52.7%
COc1ccc(N2N=C(c3ccc4c(c3)OCCO4)CC2c2cccc(NC(=O)CCCNS(=O)(=O)c3ccc(F)cc3)c2)cc1 (configuration not stated),41.2%,87.7%,89%,60%,101%,81.5%,81.3%,78.7%,88.5%
COc1ccc2[nH]c(=O)c(CSc3nccc(-c4ccc(Cl)cc4)n3)cc2c1,17.6%,-10.4% (active),50.9%,36.3%,42.1%,60.9%,44.8%,37.2%,12.2%
